The structures appear in SMILES notation. Calls of active or inactive are those of the source.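 The calls were made as follows: active = cell killing with a fitted half-maximal concentration no more than twice the top valid dose used; inconclusive = flat curve with a moderate signal drop, or poor fit; inactive = the rest.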

The assay can be described thus: HepG2 cell cytotoxicity, dose response, cytotoxicity control, plate reader, dry powder, set 7 (AID 743313). The following applies: HepG2 viability, ATP luminescence (CellTiter-Glo), 72 h; series mostly up to 26 µM. In general terms: In ATP-based viability assays light output follows the ATP content of the culture.
Turning to `Cc1ccc(C(C)C)c(OCCn2c(=S)[nH]c3ccccc32)c1`, the result was inactive.

With `Cc1ccc(OCCn2c(C)nc3ccccc32)cc1`, the compound was classed as inactive.

Regarding `CC(C)(C)c1ccc(OCCn2c(=S)[nH]c3ccccc32)cc1`, the call was inactive.

Turning to `Cc1ccc(C(C)C)c(OCCn2c(=S)[nH]c3c(Cl)cccc32)c1`, the outcome was inactive.

As to `Cc1cccc(OCCn2c(=S)[nH]c3cc(C(F)(F)F)ccc32)c1`, the result was inactive.

With `Cc1cccc2[nH]c(=S)n(CCOc3ccccc3)c12`, the compound was called inactive.

With `Fc1ccccc1OCCn1c(=S)[nH]c2ccccc21`, the outcome was inactive.

These data come from PubChem BioAssay AID743313 (Broad Institute, 2014).
